Data: the supplement of paper PMC6555819

Assays:
Test in all cases: PBM binding z-score (relative to random genomic background probes); higher = stronger binding; sequences stand for … in GC…GCGATTGACAGCGTAGAATGAAGG
[1] = tested on: FXR:RXRa (NR concentration 270 nM, RXRa partner concentration 90 nM)
In short: (§1)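 Scanned fluorescence from custom Agilent 4×180K protein-binding microarrays was regression-normalized. Binding z-scores use random background probes as reference. Ligand-free nuclear receptor dimers were incubated on the arrays for 1 h and detected with antibodies against each partner (one per run).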

[2] = tested on: LXRa:RXRa (NR concentration 270 nM, RXRa partner concentration 90 nM)
In short: as §1

[3] = tested on: LXRa homodimer (NR concentration 270 nM)
In short: as §1

[4] = tested on: LXRb:RXRa (NR concentration 270 nM, RXRa partner concentration 90 nM)
In short: as §1

[5] = tested on: LXRb homodimer (NR concentration 270 nM)
In short: as §1

[6] = tested on: PPARa:RXRa (NR concentration 270 nM, RXRa partner concentration 90 nM)
In short: as §1

[7] = tested on: PPARg:RXRa (NR concentration 180 nM, RXRa partner concentration 90 nM)
In short: as §1

[8] = tested on: PPARg:RXRa 270nM:90nM, anti-RXR (NR concentration 270 nM, RXRa partner concentration 90 nM)
In short: as §1

[9] = tested on: PPARg:RXRa 30nM:10nM, anti-RXR (NR concentration 30 nM, RXRa partner concentration 10 nM)
In short: as §1

[10] = tested on: PPARg:RXRa 90nM:30nM, anti-RXR (NR concentration 90 nM, RXRa partner concentration 30 nM)
In short: as §1

[11] = tested on: PPARg:RXRa DBDmut IVT, anti-RXR (DBD mutation: RXRa K156A/R161A, NR concentration 270 nM, RXRa partner concentration 90 nM)
In short: as §1

[12] = tested on: PPARg:RXRa IVT, anti-PPARg (NR concentration 270 nM, RXRa partner concentration 90 nM)
In short: as §1

[13] = tested on: PPARg DBDmut:RXRa IVT, anti-PPARg (DBD mutation: PPARg1 K132A/R137A, NR concentration 270 nM, RXRa partner concentration 90 nM)
In short: as §1

[14] = tested on: PPARg DBDmut IVT, anti-PPARg (DBD mutation: PPARg1 K132A/R137A, NR concentration 270 nM)
In short: as §1

[15] = tested on: PPARg homodimer (NR concentration 180 nM)
In short: as §1

[16] = tested on: PXR:RXRa (NR concentration 270 nM, RXRa partner concentration 90 nM)
In short: as §1

[17] = tested on: PXR homodimer (NR concentration 270 nM)
In short: as §1

[18] = tested on: RARa:RXR (NR concentration 270 nM, RXRa partner concentration 90 nM)
In short: as §1

[19] = tested on: RARa homodimer (NR concentration 270 nM)
In short: as §1

[20] = tested on: RARb:RXRa (NR concentration 270 nM, RXRa partner concentration 90 nM)
In short: as §1

CCTATTAGTTGACCATAGGGGCAACCGAAGCTCG showed a PBM binding z-score [1] of 0.589, a PBM binding z-score [2] of 0.362 and a PBM binding z-score [3] of 0.304. It also gave a PBM binding z-score [4] of 0.153, a PBM binding z-score [5] of 0.195 and a PBM binding z-score [6] of 0.245. It also gave a PBM binding z-score [7] of 0.395, a PBM binding z-score [8] of 0.309 and a PBM binding z-score [9] of -0.142. For the same sequence, the PBM binding z-score [10] was 0.113, the PBM binding z-score [11] was 0.502 and the PBM binding z-score [12] was 0.611. The PBM binding z-score [13] was 0.353, the PBM binding z-score [14] was -0.128 and the PBM binding z-score [15] was 1.32. The PBM binding z-score [16] was 0.256, the PBM binding z-score [17] was 0.563 and the PBM binding z-score [18] was 0.446. For the same sequence, the PBM binding z-score [19] was 1.9 and the PBM binding z-score [20] was 0.983.
For CCTAGTTGGTCAGGAGGTTACACACCGGATATGA, the PBM binding z-score [1] was 0.491, the PBM binding z-score [2] was 0.633 and the PBM binding z-score [3] was 0.538. The PBM binding z-score [4] was 1.02, the PBM binding z-score [5] was 0.258 and the PBM binding z-score [6] was 1.5. It also gave a PBM binding z-score [7] of 1.14, a PBM binding z-score [8] of 1.4 and a PBM binding z-score [9] of 0.448. The PBM binding z-score [10] was 1.07, the PBM binding z-score [11] was 0.814 and the PBM binding z-score [12] was 1.65. It also gave a PBM binding z-score [13] of 0.504, a PBM binding z-score [14] of 0.527 and a PBM binding z-score [15] of 1.84. It also gave a PBM binding z-score [16] of 0.862, a PBM binding z-score [17] of 0.653 and a PBM binding z-score [18] of 1.38. For the same sequence, the PBM binding z-score [19] was 0.725 and the PBM binding z-score [20] was 1.47.
TCAAATAGGTAAATGCTAGGTGAAAGTCCGATCT showed a PBM binding z-score [1] of 1.32, a PBM binding z-score [2] of 0.737 and a PBM binding z-score [3] of -0.0235. The PBM binding z-score [4] was 0.834, the PBM binding z-score [5] was -0.239 and the PBM binding z-score [6] was 1.52. It also gave a PBM binding z-score [7] of 0.685, a PBM binding z-score [8] of 2.74 and a PBM binding z-score [9] of 4.4. For the same sequence, the PBM binding z-score [10] was 3.68, the PBM binding z-score [11] was 3.54 and the PBM binding z-score [12] was 2.47. It also gave a PBM binding z-score [13] of 0.483, a PBM binding z-score [14] of 0.699 and a PBM binding z-score [15] of 0.99. It also gave a PBM binding z-score [16] of 0.653, a PBM binding z-score [17] of 0.443 and a PBM binding z-score [18] of 1.16. For the same sequence, the PBM binding z-score [19] was 1.43 and the PBM binding z-score [20] was 0.7.
TCATAGAGGTAAAGGTGAAAGTCGAACGATATGA was tested, and the PBM binding z-score [1] was 1.13, the PBM binding z-score [2] was 1.35 and the PBM binding z-score [3] was -0.575. For the same sequence, the PBM binding z-score [4] was 1.3, the PBM binding z-score [5] was -0.862 and the PBM binding z-score [6] was 3.63. It also gave a PBM binding z-score [7] of 3.74, a PBM binding z-score [8] of 5.04 and a PBM binding z-score [9] of 3.97. The PBM binding z-score [10] was 4.88, the PBM binding z-score [11] was 2.03 and the PBM binding z-score [12] was 3.05. It also gave a PBM binding z-score [13] of 0.77, a PBM binding z-score [14] of 0.323 and a PBM binding z-score [15] of 0.369. The PBM binding z-score [16] was 1.15, the PBM binding z-score [17] was -0.365 and the PBM binding z-score [18] was 2.03. It also gave a PBM binding z-score [19] of 0.137 and a PBM binding z-score [20] of 2.19.
TCTCCTAGGTCAGTTGGTCAGCTAACGAGCTGCC was tested, and the PBM binding z-score [1] was 1.57, the PBM binding z-score [2] was 1.17 and the PBM binding z-score [3] was 0.111. It also gave a PBM binding z-score [4] of 1.26, a PBM binding z-score [5] of 1.43 and a PBM binding z-score [6] of 1.89. It also gave a PBM binding z-score [7] of 0.491, a PBM binding z-score [8] of 2.47 and a PBM binding z-score [9] of 2.9. For the same sequence, the PBM binding z-score [10] was 2.75, the PBM binding z-score [11] was 2.85 and the PBM binding z-score [12] was 3.32. For the same sequence, the PBM binding z-score [13] was 1.43, the PBM binding z-score [14] was 0.66 and the PBM binding z-score [15] was 1.05. The PBM binding z-score [16] was 0.732, the PBM binding z-score [17] was -0.3 and the PBM binding z-score [18] was 0.918. It also gave a PBM binding z-score [19] of 0.238 and a PBM binding z-score [20] of 3.52.
With TCATATAGGTAAATGCTAAGTGAAAGTCCGATCT the PBM binding z-score [1] was 1.1, the PBM binding z-score [2] was 0.928 and the PBM binding z-score [3] was 0.284. The PBM binding z-score [4] was 0.773, the PBM binding z-score [5] was -0.0273 and the PBM binding z-score [6] was 1.17. It also gave a PBM binding z-score [7] of 0.762, a PBM binding z-score [8] of 2.04 and a PBM binding z-score [9] of 3.9. It also gave a PBM binding z-score [10] of 2.9, a PBM binding z-score [11] of 4.03 and a PBM binding z-score [12] of 2.11. It also gave a PBM binding z-score [13] of 0.478, a PBM binding z-score [14] of 0.946 and a PBM binding z-score [15] of 0.521. For the same sequence, the PBM binding z-score [16] was 0.632, the PBM binding z-score [17] was 0.372 and the PBM binding z-score [18] was 0.974. It also gave a PBM binding z-score [19] of 0.763 and a PBM binding z-score [20] of 0.453.
CAAACTAGGTCAGGAAAGGTCAAAGTCGAATGAC gave a PBM binding z-score [1] of 6.17, a PBM binding z-score [2] of 6.74 and a PBM binding z-score [3] of 6.35. It also gave a PBM binding z-score [4] of 6.12, a PBM binding z-score [5] of 1.93 and a PBM binding z-score [6] of 6.08. For the same sequence, the PBM binding z-score [7] was 8.46, the PBM binding z-score [8] was 6.82 and the PBM binding z-score [9] was 4.45. The PBM binding z-score [10] was 6.88, the PBM binding z-score [11] was 7.59 and the PBM binding z-score [12] was 8.02. The PBM binding z-score [13] was 3.96, the PBM binding z-score [14] was 1.14 and the PBM binding z-score [15] was 6.11. For the same sequence, the PBM binding z-score [16] was 6.57, the PBM binding z-score [17] was 2.16 and the PBM binding z-score [18] was 6.83. It also gave a PBM binding z-score [19] of 3.88 and a PBM binding z-score [20] of 5.36.
